# Records with an inconclusive call do not appear. More than one record can exist for a structure, and the calls need not agree. Activity calls are given as the source filed them. Rule for the calls, unless noted: active = hit-call score of the fitted dose curve at least 0.9, where 1 is the maximum; inconclusive = response in the unintended direction; inactive = score below 0.9.
# What was measured:
# [1] = molecular target: Estrogen receptor beta (Homo sapiens) (UniProt Q92731); test: OT_ER_ERbERb_1440: Odyssey Thera (OT) 24-hour HEK293T Protein-Complementation Assay for Estrogen Receptor-beta/-beta Homodimer (AID 2283380);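 note: fluorescence gain from ER beta LBD homodimer complementation read by laser scanning cytometry; scored as signal increase over DMSO baseline for both agonists and antagonists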
# Sequence of Estrogen receptor beta (Homo sapiens) (Q92731 whole entry, looked up, the tested form may be a part): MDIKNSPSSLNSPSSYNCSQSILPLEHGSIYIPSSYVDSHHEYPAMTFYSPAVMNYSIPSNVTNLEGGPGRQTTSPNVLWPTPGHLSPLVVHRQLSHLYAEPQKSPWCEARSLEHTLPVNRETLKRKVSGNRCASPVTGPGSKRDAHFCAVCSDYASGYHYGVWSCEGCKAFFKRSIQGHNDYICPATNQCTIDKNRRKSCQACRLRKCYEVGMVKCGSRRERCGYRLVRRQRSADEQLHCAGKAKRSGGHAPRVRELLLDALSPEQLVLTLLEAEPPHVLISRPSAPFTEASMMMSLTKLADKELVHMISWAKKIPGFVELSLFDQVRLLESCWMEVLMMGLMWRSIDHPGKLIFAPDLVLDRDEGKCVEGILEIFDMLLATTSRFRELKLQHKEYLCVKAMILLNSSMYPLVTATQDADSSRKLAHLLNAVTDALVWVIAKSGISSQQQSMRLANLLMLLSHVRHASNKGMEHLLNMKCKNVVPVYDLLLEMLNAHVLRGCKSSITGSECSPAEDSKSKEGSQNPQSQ
# Outline: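 HEK293T cells stably expressing human ER-beta LBD (aa 310-547) PCA homodimer pair, dosed 24 h; formaldehyde-fixed, Draq5-stained. Readout: increase in nuclear (agonist) or nuclear plus cytoplasmic (antagonist) fluorescence intensity versus DMSO, gain-of-signal fitting.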
# [2] = molecular target: Bile acid receptor (Homo sapiens) (UniProt Q96RI1); test: OT_FXR_FXRSRC1_0480: Odyssey Thera (OT) 8-hour HEK293T Protein-Complementation Assay for Farnesoid X receptor/SRC-1 Co-activator (AID 2283383)
# Sequence of Bile acid receptor (Homo sapiens) (Q96RI1 whole entry, looked up, the tested form may be a part): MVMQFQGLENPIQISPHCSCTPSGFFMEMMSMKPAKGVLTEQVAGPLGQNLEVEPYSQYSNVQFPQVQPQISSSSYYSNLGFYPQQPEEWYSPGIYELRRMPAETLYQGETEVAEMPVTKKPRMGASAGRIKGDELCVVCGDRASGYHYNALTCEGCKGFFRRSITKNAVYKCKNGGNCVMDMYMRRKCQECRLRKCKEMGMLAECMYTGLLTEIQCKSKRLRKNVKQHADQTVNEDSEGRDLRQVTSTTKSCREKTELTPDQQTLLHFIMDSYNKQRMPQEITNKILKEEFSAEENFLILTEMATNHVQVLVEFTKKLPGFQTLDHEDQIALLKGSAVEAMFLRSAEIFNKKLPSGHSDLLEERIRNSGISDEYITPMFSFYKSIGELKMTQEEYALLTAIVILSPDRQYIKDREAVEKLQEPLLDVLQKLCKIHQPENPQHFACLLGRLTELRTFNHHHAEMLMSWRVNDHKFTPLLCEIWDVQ
# Outline: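 Co-activator recruitment to FXR was measured in living HEK293T cells, where interaction of the two fused partners restored an active fluorescent reporter. Signal gain after 8 h treatment was referenced to DMSO.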
# [3] = molecular target: Bile acid receptor (Homo sapiens) (UniProt Q96RI1); test: OT_FXR_FXRSRC1_1440: Odyssey Thera (OT) 24-hour HEK293T Protein-Complementation Assay for Farnesoid X receptor/SRC-1 Co-activator (AID 2283384)
# Outline: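 Cell-based binding reporter: interaction of FXR with SRC-1 brings reporter fragments together, giving a fluorescence signal read 24 h after dosing of HEK293T cells.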
# [4] = molecular target: Retinoic acid receptor RXR-alpha (Homo sapiens) (UniProt P19793); test: OT_NURR1_NURR1RXRa_0480: Odyssey Thera (OT) 8-hour HEK293T Protein Complementation Assay for Nurr1/retinoid X receptor (RXR) (AID 2283385)
# Sequence of Retinoic acid receptor RXR-alpha (Homo sapiens) (P19793 whole entry, looked up, the tested form may be a part): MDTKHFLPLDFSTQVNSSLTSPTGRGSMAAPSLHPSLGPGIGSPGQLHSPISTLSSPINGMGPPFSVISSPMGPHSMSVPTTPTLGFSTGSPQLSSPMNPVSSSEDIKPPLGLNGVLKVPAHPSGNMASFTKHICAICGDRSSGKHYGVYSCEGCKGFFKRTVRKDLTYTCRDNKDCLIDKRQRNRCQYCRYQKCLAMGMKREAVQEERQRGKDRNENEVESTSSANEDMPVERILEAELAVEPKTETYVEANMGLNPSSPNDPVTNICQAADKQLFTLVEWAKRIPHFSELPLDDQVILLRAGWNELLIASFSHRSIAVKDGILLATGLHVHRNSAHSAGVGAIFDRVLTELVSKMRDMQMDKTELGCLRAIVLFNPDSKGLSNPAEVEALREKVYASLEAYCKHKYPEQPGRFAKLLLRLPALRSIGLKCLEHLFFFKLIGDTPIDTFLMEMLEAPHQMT
# Outline: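 Compounds are applied to HEK293T cells carrying Nurr1 and RXRα linked to reporter fragments. After 8 h, fluorescence intensity reports heterodimer formation, with DMSO as baseline.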
# [5] = molecular target: Retinoic acid receptor RXR-alpha (Homo sapiens) (UniProt P19793); test: OT_NURR1_NURR1RXRa_1440: Odyssey Thera (OT) 24-hour HEK293T Protein Complementation Assay for Nurr1/retinoid X receptor (RXR) (AID 2283386)
# Outline: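 Measured as fluorescence from a reconstituted split reporter, this 24 h HEK293T complementation assay scores compound-induced gain of Nurr1/RXRα association relative to DMSO.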
# [6] = molecular target: Peroxisome proliferator-activated receptor gamma (Homo sapiens) (UniProt P37231); test: OT_PPARg_PPARgSRC1_0480: Odyssey Thera (OT) 8-hour Protein-Complementation Assay for Peroxisome Proliferator-activated Receptor Gamma / SRC-1 Co-activator (AID 2283387);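 note: nuclear to cytoplasmic split Venus YFP fluorescence ratio reporting PPARg SRC-1 interaction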
# Sequence of Peroxisome proliferator-activated receptor gamma (Homo sapiens) (P37231 whole entry, looked up, the tested form may be a part): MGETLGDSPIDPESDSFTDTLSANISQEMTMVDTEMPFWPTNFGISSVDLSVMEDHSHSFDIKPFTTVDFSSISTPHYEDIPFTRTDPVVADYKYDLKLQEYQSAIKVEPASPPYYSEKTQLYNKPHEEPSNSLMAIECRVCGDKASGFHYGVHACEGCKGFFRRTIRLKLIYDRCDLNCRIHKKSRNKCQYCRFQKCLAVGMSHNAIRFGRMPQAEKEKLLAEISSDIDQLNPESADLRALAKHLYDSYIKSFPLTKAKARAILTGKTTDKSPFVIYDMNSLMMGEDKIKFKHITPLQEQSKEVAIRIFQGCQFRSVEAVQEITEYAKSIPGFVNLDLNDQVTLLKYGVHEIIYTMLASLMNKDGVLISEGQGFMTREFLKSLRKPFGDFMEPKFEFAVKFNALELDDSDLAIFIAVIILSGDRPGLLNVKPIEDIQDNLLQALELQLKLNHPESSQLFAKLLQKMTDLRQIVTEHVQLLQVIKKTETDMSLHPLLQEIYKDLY
# Outline: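 Protein-fragment complementation of split Venus YFP reports PPARg/SRC-1 interaction in HEK293T (transfected 48 h before treatment), exposed 8 h. Readout: N/C fluorescence ratio at 488 nm from imaging, Draq5 for segmentation, positive fit relative to DMSO.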
# [7] = molecular target: Peroxisome proliferator-activated receptor gamma (Homo sapiens) (UniProt P37231); test: OT_PPARg_PPARgSRC1_1440: Odyssey Thera (OT) 24-hour Protein-Complementation Assay for Peroxisome Proliferator-activated Receptor Gamma/ SRC-1 Co-activator (AID 2283388);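 note: nuclear to cytoplasmic ratio of reconstituted Venus YFP fluorescence in fixed imaged cells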
# Outline: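 Readout: nuclear-to-cytoplasmic 488 nm fluorescence ratio, ≥350 cells per image, 8 images per well, after 24 h compound exposure of HEK293T expressing PPARg/SRC-1 split-YFP fusions. Activity fitted in positive direction against DMSO.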
# [8] = molecular target: Estrogen receptor (Homo sapiens) (UniProt P03372); test: OT_ERa_GFPERaERE_0480: Odyssey Thera (OT) 8-hour HeLa Transcription Induction Assay for Estrogen Receptor (AID 2283381; active = hit-call score of the fitted dose curve at least 0.9, where 1 is the maximum; inactive = score below 0.9)
# Sequence of Estrogen receptor (Homo sapiens) (P03372 whole entry, looked up): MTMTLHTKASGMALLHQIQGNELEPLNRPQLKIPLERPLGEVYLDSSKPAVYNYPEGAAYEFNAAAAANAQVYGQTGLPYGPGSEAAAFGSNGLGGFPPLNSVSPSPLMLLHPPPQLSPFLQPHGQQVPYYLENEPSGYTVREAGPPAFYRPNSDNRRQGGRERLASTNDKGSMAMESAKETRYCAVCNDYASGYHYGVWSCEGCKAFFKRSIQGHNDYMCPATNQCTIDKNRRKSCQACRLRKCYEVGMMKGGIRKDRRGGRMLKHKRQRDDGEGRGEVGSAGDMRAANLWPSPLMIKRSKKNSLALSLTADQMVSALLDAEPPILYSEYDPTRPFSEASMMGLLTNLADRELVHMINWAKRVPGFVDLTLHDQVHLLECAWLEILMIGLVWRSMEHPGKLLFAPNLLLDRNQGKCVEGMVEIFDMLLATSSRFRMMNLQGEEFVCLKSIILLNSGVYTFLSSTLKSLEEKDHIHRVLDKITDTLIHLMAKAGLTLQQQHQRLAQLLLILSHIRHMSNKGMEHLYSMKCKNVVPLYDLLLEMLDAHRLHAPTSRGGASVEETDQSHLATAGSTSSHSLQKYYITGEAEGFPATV
# Outline: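 Cells (HeLa) receive compound; after 8 h, reporter fluorescence is imaged and quantified by high-content analysis. Gain-of-signal relative to DMSO gives the endpoint.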
# [9] = CEETOX_H295R_11DCORT: CeeTox H295R High-throughput Steroidogenesis Assay for 11-Deoxycortisol (11DCORT) (AID 2283432; active = hit-call score of the fitted dose curve at least 0.9, where 1 is the maximum; inactive = score below 0.9;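 for AC50: 11-deoxycortisol secreted into the medium measured by LC-MS/MS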); details: actives raise or lower the signal
# Outline: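 Human adrenal H295R cells were prestimulated with 10 uM forskolin for 48 h, then exposed to test chemical (0.1% DMSO final) for 48 h. Medium 11-deoxycortisol was quantified by MTBE extraction and HPLC-MS/MS; bidirectional fitting relative to DMSO.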
# [10] = CEETOX_H295R_OHPREG: CeeTox H295R High-throughput Steroidogenesis Assay for OH-Pregnenolone (OHPREG) (AID 2283434; active = hit-call score of the fitted dose curve at least 0.9, where 1 is the maximum; inactive = score below 0.9); details: actives raise or lower the signal
# Outline: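 Human adrenal H295R cells were prestimulated 48 h with 10 uM forskolin, then exposed 48 h to chemical in 0.1% DMSO. Medium 17alpha-hydroxypregnenolone was quantified by HPLC-MS/MS after MTBE extraction; bidirectional fitting versus DMSO baseline.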
# [11] = CEETOX_H295R_OHPROG: CeeTox H295R High-throughput Steroidogenesis Assay for OH-Progesterone (OHPROG) (AID 2283435; active = hit-call score of the fitted dose curve at least 0.9, where 1 is the maximum; inactive = score below 0.9;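 for AC50: 17alpha-hydroxyprogesterone secreted into medium measured by HPLC-MS/MS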); details: actives raise or lower the signal
# Outline: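 Secreted 17alpha-hydroxyprogesterone is read by tandem MS from media of forskolin-primed H295R cells dosed with chemical for 48 h. Activity is fitted in both directions against DMSO baseline; cytotoxic concentrations are re-tested diluted.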
# [12] = CEETOX_H295R_CORTIC: CeeTox H295R High-throughput Steroidogenesis Assay for Corticosterone (CORTIC) (AID 2283437; active = hit-call score of the fitted dose curve at least 0.9, where 1 is the maximum; inactive = score below 0.9;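 note: corticosterone secreted into medium quantified by mass spectrometry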); details: actives raise or lower the signal
# Outline: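 H295R cells were prestimulated 48 h with 10 uM forskolin, then exposed 48 h to test chemical in 0.1% DMSO. Medium corticosterone was MTBE-extracted and quantified by HPLC-MS/MS; bidirectional fit versus DMSO baseline.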
# [13] = CEETOX_H295R_CORTISOL: CeeTox H295R High-throughput Steroidogenesis Assay for Cortisol (AID 2283438; active = hit-call score of the fitted dose curve at least 0.9, where 1 is the maximum; inactive = score below 0.9;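 note: cortisol secreted into medium quantified by LC-MS/MS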); details: actives raise or lower the signal
# Outline: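 Human adrenocortical H295R cells (passage ≤10) received test chemicals for 48 h after forskolin priming. Secreted cortisol was measured by LC-MS/MS.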
# [14] = CEETOX_H295R_DOC: CeeTox H295R High-throughput Steroidogenesis Assay for DOC (AID 2283439; active = hit-call score of the fitted dose curve at least 0.9, where 1 is the maximum; inactive = score below 0.9); details: actives raise or lower the signal
# Outline: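 Secreted DOC was quantified from H295R media by HPLC-MS/MS after 48 h chemical exposure following 48 h forskolin (10 uM) prestimulation. Values were fitted in both directions relative to DMSO, the negative control and baseline.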
# [15] = CEETOX_H295R_ESTRADIOL: CeeTox H295R High-throughput Steroidogenesis Assay for Estradiol (AID 2283440; active = hit-call score of the fitted dose curve at least 0.9, where 1 is the maximum; inactive = score below 0.9;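 note: estradiol secreted into medium quantified by LC-MS/MS after dansyl derivatisation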); details: actives raise or lower the signal
# Outline: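 H295R, 48 h forskolin (10 uM) prestim → 48 h compound, 0.1% DMSO final. Estradiol in medium: MTBE extraction, dansyl chloride derivatization, LC-MS/MS. Fit bidirectional vs DMSO baseline; MTT viability in same wells.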
# [16] = CEETOX_H295R_ESTRONE: CeeTox H295R High-throughput Steroidogenesis Assay for Estrone (AID 2283441; active = hit-call score of the fitted dose curve at least 0.9, where 1 is the maximum; inactive = score below 0.9;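 note: estrone secreted into medium measured by LC-MS/MS after dansyl derivatization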); details: actives raise or lower the signal
# Outline: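 H295R cells; 48 h forskolin (10 uM) prestimulation; 48 h compound exposure, 0.1% DMSO final. Medium estrone: MTBE extraction, dansyl derivatization, HPLC-MS/MS. Bidirectional fit vs DMSO.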
# [17] = molecular target: Estrogen receptor (Homo sapiens) (UniProt P03372); test: OT_ERa_GFPERaERE_0120: Odyssey Thera (OT) 2-hour HeLa Transcription Induction Assay for Estrogen Receptor (AID 2283382)
# Outline: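 Measures ESR1 pathway reporter gain-of-signal in HeLa cells after a 2-hour treatment, detected as fluorescent protein induction by microscopy, DMSO as baseline.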
structure (smiles),measurement,setting,value
CC1(C)C(C(=O)OC(C#N)c2cccc(Oc3ccccc3)c2)C1(C)C (stereo unspecified),outcome,[1],inactive
same,AC50,[2],2.05 µM (active)
same,AC50,[3],5.39 µM (active)
same,outcome,[4],inactive
same,outcome,[5],inactive
same,outcome,[6],inactive
same,outcome,[7],inactive
O=c1n(Cl)c(=O)n(Cl)c(=O)n1Cl,outcome,[1],inactive
same,outcome,[4],inactive
same,outcome,[5],inactive
same,outcome,[6],inactive
same,outcome,[7],inactive
CCOP(=S)(OCC)Oc1nc(Cl)n(C(C)C)n1,outcome,[8],inactive
same,outcome,[6],inactive
same,outcome,[7],inactive
same,outcome,[9],inactive
same,outcome,[10],inactive
same,AC50,[11],35.8 µM (active)
same,outcome,[12],inactive
same,outcome,[13],inactive
same,outcome,[14],inactive
CCNC(=O)NC(=O)C(C#N)=NOC,outcome,[2],inactive
same,AC50,[3],23.1 µM (active)
same,outcome,[4],inactive
same,AC50,[5],29.6 µM (active)
same,outcome,[5],inactive
same,outcome,[6],inactive
same,outcome,[7],inactive
CCN(CC)C(=O)C(C)Oc1cccc2ccccc12 (stereo unspecified),outcome,[1],inactive
same,AC50,[2],32.6 µM (active)
same,AC50,[3],31.3 µM (active)
same,outcome,[4],inactive
same,outcome,[5],inactive
same,outcome,[6],inactive
same,outcome,[7],inactive
same,outcome,[10],inactive
same,outcome,[11],inactive
same,outcome,[15],inactive
same,outcome,[16],inactive
CC(C)N1C(=O)c2ccccc2NS1(=O)=O,outcome,[6],inactive
same,outcome,[7],inactive
N#Cc1c[nH]cc1-c1cccc2c1OC(F)(F)O2,outcome,[5],inactive
same,outcome,[6],inactive
same,outcome,[7],inactive
O=C(O)c1c(Cl)ccc2cc(Cl)cnc12,outcome,[1],inactive
same,outcome,[2],inactive
same,outcome,[3],inactive
same,outcome,[4],inactive
same,outcome,[5],inactive
same,outcome,[6],inactive
same,outcome,[7],inactive
CCCN(CC)CC1COC2(CCC(C(C)(C)C)CC2)O1 (stereo unspecified),outcome,[1],inactive
same,AC50,[4],50 µM (active)
same,outcome,[4],inactive
same,outcome,[5],inactive
same,AC50,[9],0.202 µM (active)
same,AC50,[10],0.131 µM (active)
same,AC50,[11],0.112 µM (active)
same,outcome,[12],inactive
same,outcome,[13],inactive
same,AC50,[14],0.812 µM (active)
same,outcome,[15],inactive
same,outcome,[16],inactive
CNC(=O)N(C)c1nnc(C(C)(C)C)s1,outcome,[1],inactive
same,outcome,[4],inactive
same,outcome,[5],inactive
same,outcome,[6],inactive
same,outcome,[7],inactive
COC(=O)NS(=O)(=O)c1ccc(N)cc1,outcome,[1],inactive
same,outcome,[5],inactive
same,outcome,[6],inactive
same,outcome,[7],inactive
CC1(C)CON(Cc2ccccc2Cl)C1=O,outcome,[1],inactive
same,outcome,[4],inactive
same,outcome,[5],inactive
same,outcome,[6],inactive
same,outcome,[7],inactive
same,outcome,[10],inactive
same,outcome,[11],inactive
same,outcome,[15],inactive
same,outcome,[16],inactive
CO/N=C(/C1=NOCCO1)c1ccccc1Oc1ncnc(Oc2ccccc2Cl)c1F,outcome,[8],inactive
same,outcome,[17],inactive
same,AC50,[2],12.4 µM (active)
same,AC50,[3],12.7 µM (active)
same,outcome,[4],inactive
same,outcome,[6],inactive
same,outcome,[7],inactive
CC(C)C1(C)N=C(c2ncccc2C(=O)O)NC1=O (stereo unspecified),outcome,[8],inactive
same,outcome,[17],inactive
same,outcome,[5],inactive
same,outcome,[6],inactive
same,outcome,[7],inactive
COCC(C)N(C(=O)CCl)c1c(C)csc1C (stereo unspecified),outcome,[8],inactive
same,outcome,[2],inactive
same,outcome,[4],inactive
same,outcome,[5],inactive
same,outcome,[6],inactive
same,outcome,[7],inactive
N#CN=C1SCCN1Cc1ccc(Cl)nc1,outcome,[4],inactive
same,outcome,[6],inactive
same,outcome,[7],inactive
same,outcome,[9],inactive
same,AC50,[10],50 µM (active)
same,outcome,[11],inactive
same,outcome,[12],inactive
same,outcome,[13],inactive
same,outcome,[14],inactive
CCCCC(C#N)(Cn1cncn1)c1ccc(Cl)cc1 (stereo unspecified),outcome,[8],inactive
same,outcome,[4],inactive
same,outcome,[6],inactive
same,outcome,[7],inactive
same,AC50,[9],51 µM (active)
same,AC50,[10],7.87 µM (active)
same,AC50,[11],4.02 µM (active)
same,outcome,[12],inactive
same,AC50,[13],0.832 µM (active)
same,AC50,[14],36.5 µM (active)
CN/C(=N\[N+](=O)[O-])NCc1cnc(Cl)s1,outcome,[1],inactive
same,outcome,[17],inactive
same,outcome,[4],inactive
same,outcome,[5],inactive
same,outcome,[6],inactive
same,outcome,[7],inactive
same,outcome,[10],inactive
same,outcome,[11],inactive
same,outcome,[15],inactive
same,outcome,[16],inactive
CS(=O)(=O)c1ccc(C(=O)C2C(=O)CCCC2=O)c([N+](=O)[O-])c1,outcome,[1],inactive
same,outcome,[2],inactive
same,outcome,[3],inactive
same,outcome,[4],inactive
same,outcome,[6],inactive
same,outcome,[7],inactive
O=C(Nc1ccccc1-c1ccc(Cl)cc1)c1cccnc1Cl,outcome,[1],inactive
same,outcome,[4],inactive
same,outcome,[5],inactive
same,outcome,[6],inactive
same,outcome,[7],inactive
same,outcome,[9],inactive
same,outcome,[10],inactive
same,outcome,[11],inactive
same,outcome,[12],inactive
same,outcome,[13],inactive
same,AC50,[14],9.59 µM (active)
same,outcome,[15],inactive
same,outcome,[16],inactive
Cc1nc(N(C)C)nc(OC(=O)N(C)C)c1C,outcome,[1],inactive
same,outcome,[3],inactive
same,outcome,[4],inactive
same,outcome,[5],inactive
same,outcome,[6],inactive
same,outcome,[7],inactive
same,outcome,[9],inactive
same,outcome,[10],inactive
same,outcome,[11],inactive
same,outcome,[12],inactive
same,outcome,[13],inactive
same,outcome,[14],inactive
same,outcome,[15],inactive
same,outcome,[16],inactive
CC(C)NC(=O)N1CC(=O)N(c2cc(Cl)cc(Cl)c2)C1=O,outcome,[17],inactive
same,outcome,[6],inactive
same,outcome,[7],inactive
same,AC50,[10],10.3 µM (active)
same,AC50,[11],19 µM (active)
